target: Streptavidin (Streptomyces avidinii) (UniProt P22629); assay: streptavidin binders on small-molecule microarray, primary screen, artefact control for SMM compound annotation, biophysical, 635/667 nm fluorescence (AID 1147); details: streptavidin binding, higher = more signal;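 note: signal reflects streptavidin binding to arrayed compounds as a control protein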
Sequence (P22629 whole entry, looked up): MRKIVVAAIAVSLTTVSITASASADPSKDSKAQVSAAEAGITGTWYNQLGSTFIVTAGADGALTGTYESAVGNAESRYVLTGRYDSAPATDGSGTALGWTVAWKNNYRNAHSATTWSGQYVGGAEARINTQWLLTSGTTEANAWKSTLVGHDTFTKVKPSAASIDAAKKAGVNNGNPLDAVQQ

SMILES	composite z-score
O=C1C2C=CC(C(O)C3CCCCC3)N(Nc3ccc([N+](=O)[O-])cc3)C2C(=O)N1c1ccccc1 (stereo not given)	0.48
C=CCNC(=O)[C@H]1[C@@H]2C(=O)O[C@@H](c3ccccc3)[C@@H](c3ccccc3)N2[C@@H](c2ccc(OCCO)cc2)[C@]12C(=O)N(C(=O)OCCOC)c1ccccc12	0.614
O=C1C2C=CC(C(O)c3c(F)cccc3Cl)N(Nc3ccccc3)C2C(=O)N1c1ccccc1 (stereo not given)	1.1
CC(C)c1ccc(NN2C(C(O)c3cc(C(F)(F)F)cc(C(F)(F)F)c3)C=CC3C(=O)N(c4ccccc4)C(=O)C32)cc1 (stereo not given)	0.759
[N-]=[N+]=NCc1ccccc1C[C@]1(C(=O)O)N=C(c2ccc(OCCCO)cc2)O[C@H]1c1ccccc1N=[N+]=[N-]	0.954
O=C1O[C@H](c2ccccc2)[C@H](c2ccccc2)N2[C@H]1[C@@H](C(=O)NC[C@H](O)c1ccccc1)[C@]1(C(=O)Nc3ccccc31)[C@H]2c1ccc(OCCO)cc1	0.261
COC(=O)[C@@]1(Cc2ccc(F)cc2)[C@H]2c3cc(C(=O)N4CCCC4)n(Cc4ccc(C)o4)c3C[C@H]2CN1C(=O)c1ccccc1	1.39
COc1ccc([Si](C)(C)[C@H]2[C@H](CCn3cc([C@H](O)c4ccccc4)nn3)O[C@@]3(C(=O)N(Cc4cccc(N5CCOC5=O)c4)c4ccccc43)[C@@H]2C)cc1	0.283
COc1ccc(CCNC(=O)[C@@]2(C)c3ccccc3C(=O)N(Cc3cc(F)cc(C(F)(F)F)c3)[C@H]2c2ccc(CO)cc2)cc1	-0.55
O=C1O[C@@H](c2ccccc2)[C@@H](c2ccccc2)N2[C@@H](c3ccc(OCCO)cc3)[C@]3(C(=O)Nc4ccccc43)[C@@H](C(=O)NC[C@H](O)c3ccccc3)[C@H]12	0.146
